# The campaign covered roughly 69,000 compounds. About 8,600 (12%) showed an effect of 50% or more. Shown is part of a subset that was picked to be rich in strong results.
# System: Plasmodium berghei
# Assay: Screen against P. berghei liver stage (PbLuc), transformed with Luciferase, at 10uM
# Assay type: functional, HepG2
# Conditions: tested at 10 uM
row,SMILES,INHIBITION
1,O=C(NCCn1ccnc1)N1CCN(Cc2ccsc2)CC1,19.5%
2,Cc1nc(N2CCCC2)nc2c1CCN(Cc1nccn1C)CC2,46.6%
3,CN(C)CCn1c(=O)n(C)c(=O)c2ccccc21,-40.3%
4,Cc1n[nH]cc1C(=O)N1CCCC(n2nnc3cc(F)ccc32)C1 (stereo not given),21%
5,Cc1ccc(NC(=O)CNC(C)Cc2ccsc2)cc1F (stereo not given),52.2%
6,CSc1ccc(NCc2csc(CS(C)(=O)=O)n2)cc1F,17%
7,CO[C@@H]1CCN(Cc2ccc(C)o2)[C@H]1Cc1ccccc1,3.88%
8,COc1cccc2c1N(CC(=O)Nc1ccc(Cl)cn1)CCC2,33.1%
9,Cc1c(C(=O)NC(C)C(C)C)nnn1-c1cccc2c1CCN(C)C2 (stereo not given),11.8%
10,Cc1nn(C)c(C)c1C1CCCN1C(=O)c1ccc(N(C)C)nn1 (stereo not given),-71.1%
11,COc1cc(C)sc1C(=O)NCCC(=O)N(C)Cc1ccccc1,66.3%
12,Cc1ccc(CN2CC[C@H]3OCC[C@@H](c4nc(C)no4)[C@H]3C2)cc1,36.4%
13,Fc1cccc(F)c1Cn1c(C2CCNCC2)cc2cccnc21,54.9%
14,Cc1ccc(-c2cc(C)nc(C3CCCN3S(C)(=O)=O)n2)cc1 (stereo not given),-70.8%
15,O=C(O)[C@]12CCCN(Cc3ccccc3)C[C@H]1CN(c1ncccn1)C2,2.01%
16,O=C(O)CCCc1ccc2c(c1)CC(=O)N2,24.2%
17,CC(C)NC(=O)c1cc(-c2ccc(S(C)(=O)=O)cc2)nc2c1cnn2C,24.2%
18,O=C(CN1CCCC1Cn1cncn1)NCCc1c(F)cccc1F (stereo not given),57.2%
19,CC(C)CC(=O)N1CC(=O)c2sc(NCCc3ccccc3)nc2C1,35.2%
20,COc1ccc(CN2C[C@H]3CC[C@@H](C2)N(S(=O)(=O)C2CC2)C3)cc1,4.52%
21,CCc1nccn1C1CCCN(C(=O)c2ccn(-c3ccccc3)n2)C1 (stereo not given),52.2%
22,CCc1nnc(C2Cc3ccccc3CN2Cc2cc(C)no2)o1 (stereo not given),58.1%
23,CN(CCCc1n[nH]c(N)c1C#N)C(=O)NC1CC1,23.6%
24,CC(C)OCc1cccc(CNc2cnn(C)c(=O)c2Cl)c1,85.2%

row,SMILES,INHIBITION
1,CCOC1CCN(C(=O)c2ccc(-c3cccc(C)c3)[nH]c2=O)CC1,-16%
2,O=C(NCC1CCCO1)c1cc(COc2ccccc2F)[nH]n1 (stereo not given),16.8%
3,CC(C)C(C(=O)N1CCC2(CC1)CN(C)C(=O)O2)c1ccccc1 (stereo not given),56.3%
4,O=C(Nc1ccc(Br)cc1F)c1cc(CN2CCOCC2)on1,-43.7%
5,CN(Cc1nc(Cc2cccc(C(F)(F)F)c2)no1)C(C1CC1)C1CC1,27.6%
6,Cc1ccc2c(c1)CN(C(=O)c1cnc(C)cn1)C(CN(C)C)CO2 (stereo not given),66.5%
7,CNC(=O)c1cc2c(nc1NCC1CC1)CCN(CC1CC1)CC2,8.67%
8,CC(=O)N1CCN(C(=O)CCn2c(C)nc3ccccc3c2=O)CC1,8.665%
9,CCOCC(=O)N1CSCC1C(=O)N(C)Cc1ccco1 (stereo not given),17.5%
10,CN1CCN(C)C2(CCN(Cc3ccsc3)CC2)C1=O,5.04%
11,O=C(c1ccc(-c2cccs2)cc1F)N1CCN(CCO)CC1,38.7%
12,O=C1NCCCCC1SCc1coc(-c2ccccc2)n1 (stereo not given),35.5%
13,CC(C)(C)CN(CCC#N)Cn1cc(Cl)cn1,40.7%
14,COc1c(C2CCCN2Cc2cccc(C(N)=O)c2)c(C)nn1C (stereo not given),-11.4%
15,O=c1cnc2ccccc2n1CCCn1ccnc1,34%
16,O=C1CN(C(=O)OCc2ccccc2)CC(O)CN1Cc1ccco1 (stereo not given),34.3%
17,CN(C)c1nc2c(c(=O)[nH]1)Cc1ccccc1OC2,54.4%
18,CCS(=O)(=O)N1C[C@H]2CN(Cc3cccnc3)C(=O)[C@H]2C1,-28.2%
19,COc1cc(C(=O)N(Cc2ccc(F)cc2)C2CC2)cc2c1OCCO2,13.4%
20,O=c1c2sccc2ncn1Cc1cc(C2CC2)[nH]n1,37.6%
21,Cn1nc(COCC2CC2)c2c1CCN(Cc1ccco1)C2,-12.2%
22,Cc1ccc(CN2CC[C@@H]3[C@H]2CCC(=O)N3Cc2ccncc2)s1,68.4%
23,CNS(=O)(=O)c1cccc(C(C)NCc2cccc(OC)c2)c1 (stereo not given),20.1%
24,O=C(NCc1ccc(Cl)s1)c1cc(CN2CCCC(O)C2)on1 (stereo not given),49.9%

row,SMILES,INHIBITION
1,Cc1nc(CN2CCCC23CCN(c2nc4ccccc4s2)CC3)co1,14.1%
2,Cc1cc(C)n(C2CN(C(=O)Cn3c(C)cc(=O)c4ccccc43)C2)n1,29.1%
3,CS(=O)(=O)N1CCCCC12CCN(c1nncs1)CC2,55.5%
4,COc1ccc(CN2CC[C@@H]3CN(S(C)(=O)=O)CCO[C@@H]3C2)cc1,-0.804%
5,Cc1ncncc1C(=O)NCCN1CCC(C)CC1,-51.6%
6,CNC(=O)CCc1cc(C2CCCCN2C(C)C)nc(C)n1 (stereo not given),15.1%
7,O=C(c1ccnnc1)N1CCO[C@H]2[C@H](Oc3cccnc3)CC[C@@H]21,13.7%
8,N#Cc1cccc(C(=O)N2CCn3c(Cn4cncn4)cnc3C2)c1,-17.2%
9,COCCNC(=O)CN1CCC(N2CCN(C)C2=O)CC1,48.2%
10,CNc1cc(N2CCCC2CNCc2csc(C(C)C)n2)ncn1 (stereo not given),46.2%
11,CCC(=O)N1CCN(C(=O)CCn2cc(Cl)cn2)[C@H]2CS(=O)(=O)C[C@H]21,35.8%
12,Cc1cn2cc(-c3nc4c([nH]3)CCCNC4=O)nc2s1,-54.3%
13,NS(=O)(=O)CCNC(=O)c1cc2ccccc2nc1N1CCCC1,2.91%
14,CN(C)c1nc2c(c(N3CCC(O)CC3)n1)CN(CC(C)(C)C)CC2,22.4%
15,CCN(Cc1ccc2c(c1)OCCO2)C(=O)NCCc1cnn(C)c1,8.15%
16,COc1cccc(N2CC3(CCN(c4cc(OC)ncn4)C3)CC2=O)c1 (stereo not given),34.6%
17,COCC1CN(C(=O)CNC(C)=O)Cc2ncnn2C1 (stereo not given),6.8%
18,CN(C(=O)CCNC(=O)NC1CCCCC1)c1ccccc1,27.6%
19,O=C(c1cc(Cn2ccc3ccccc32)[nH]n1)N1CCCCC1CO (stereo not given),13%
20,CO[C@@H]1CO[C@@]2(CCCN(C(=O)N3CCCC3)C2)C1,33.1%
21,COC(=O)CCn1ccc(=O)c2cc(F)ccc21,6.34%
22,CNC(=O)COc1ccccc1CNC1CCc2ncnn2C1 (stereo not given),63.6%
